# Laboratory results: article PMC8384837, “Expanding the binding specificity for RNA recognition by a PUF domain”
# Legend:
# Assay in all cases: yeast three-hybrid, YBZ-1, SC-Leu-His + 0.5 mM 3-AT, 4 days
# Conditions in all cases: tags: N-Gal4 AD-HA kept; label: inside an RPR1-promoter hybrid RNA with tandem MS2 sites; ssRNA
# PUM1 PUF domain R3-LHH = PUM1 PUF domain R3-LHH (Homo sapiens, UniProt Q14671 828-1176, C935L;R936H;Q939H)
# Outline: (§1)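 Matching RNA elements and Pumilio-1 PUF domain libraries, randomized at the three base-contacting residues of every repeat, were co-expressed from a centromeric plasmid in strain YBZ-1 (LexA–MS2 coat fusion, HIS3 reporter). The repeat regions were PCR-amplified and Illumina-sequenced from cells grown four days on SC-Leu (input) or SC-Leu-His + 0.5 mM 3-AT (selection). The interaction score is the log change in variant frequency from input to selection. It is computed in log2, with a pseudocount of 1 for absent variants.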
# PUM1 PUF domain R3-QRA = PUM1 PUF domain R3-QRA (Homo sapiens, UniProt Q14671 828-1176, C935Q;Q939A)
# Outline: as §1
# PUM1 PUF domain R3-QRV = PUM1 PUF domain R3-QRV (Homo sapiens, UniProt Q14671 828-1176, C935Q;Q939V)
# Outline: as §1
# PUM1 PUF domain R5-QRL = PUM1 PUF domain R5-QRL (Homo sapiens, UniProt Q14671 828-1176, C1007Q;Q1011L)
# Outline: as §1
# PUM1 PUF domain R4-DYI = PUM1 PUF domain R4-DYI (Homo sapiens, UniProt Q14671 828-1176, N971D;H972Y;Q975I)
# Outline: as §1
# PUM1 PUF domain R4-NNG = PUM1 PUF domain R4-NNG (Homo sapiens, UniProt Q14671 828-1176, H972N;Q975G)
# Outline: as §1
# PUM1 PUF domain R4-YHA = PUM1 PUF domain R4-YHA (Homo sapiens, UniProt Q14671 828-1176, N971Y;Q975A)
# Outline: as §1
# PUM1 PUF domain R5-LYA = PUM1 PUF domain R5-LYA (Homo sapiens, UniProt Q14671 828-1176, C1007L;R1008Y;Q1011A)
# Outline: as §1
# PUM1 PUF domain R7-QPR = PUM1 PUF domain R7-QPR (Homo sapiens, UniProt Q14671 828-1176, S1079Q;N1080P;E1083R)
# Outline: as §1
# PUM1 PUF domain R4-PFT = PUM1 PUF domain R4-PFT (Homo sapiens, UniProt Q14671 828-1176, N971P;H972F;Q975T)
# Outline: as §1
# PUM1 PUF domain R4-NNG, sequence (Q14671 828-1176 H972N/Q975G): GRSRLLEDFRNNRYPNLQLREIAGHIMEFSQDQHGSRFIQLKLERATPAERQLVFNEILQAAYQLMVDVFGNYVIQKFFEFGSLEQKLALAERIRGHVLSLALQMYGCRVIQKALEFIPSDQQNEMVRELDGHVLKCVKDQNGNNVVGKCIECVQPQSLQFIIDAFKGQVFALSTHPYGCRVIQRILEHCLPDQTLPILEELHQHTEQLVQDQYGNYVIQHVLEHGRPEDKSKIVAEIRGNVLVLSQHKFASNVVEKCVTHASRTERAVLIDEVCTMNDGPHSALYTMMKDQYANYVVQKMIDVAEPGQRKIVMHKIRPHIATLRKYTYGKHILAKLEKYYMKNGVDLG
# PUM1 PUF domain R5-QRL, sequence (Q14671 828-1176 C1007Q/Q1011L): as the sequence (Q14671 828-1176 H972N/Q975G) above, with N145H, G148Q, C180Q, Q184L counted along it
# PUM1 PUF domain R5-LYA, sequence (Q14671 828-1176 C1007L/R1008Y/Q1011A): as the sequence (Q14671 828-1176 H972N/Q975G) above, with N145H, G148Q, C180L, R181Y, Q184A counted along it
# PUM1 PUF domain R3-QRV, sequence (Q14671 828-1176 C935Q/Q939V): as the sequence (Q14671 828-1176 H972N/Q975G) above, with C108Q, Q112V, N145H, G148Q counted along it
# PUM1 PUF domain R3-QRA, sequence (Q14671 828-1176 C935Q/Q939A): as the sequence (Q14671 828-1176 H972N/Q975G) above, with C108Q, Q112A, N145H, G148Q counted along it
# PUM1 PUF domain R7-QPR, sequence (Q14671 828-1176 S1079Q/N1080P/E1083R): as the sequence (Q14671 828-1176 H972N/Q975G) above, with N145H, G148Q, S252Q, N253P, E256R counted along it
# PUM1 PUF domain R4-DYI, sequence (Q14671 828-1176 N971D/H972Y/Q975I): as the sequence (Q14671 828-1176 H972N/Q975G) above, with N144D, N145Y, G148I counted along it
# PUM1 PUF domain R4-PFT, sequence (Q14671 828-1176 N971P/H972F/Q975T): as the sequence (Q14671 828-1176 H972N/Q975G) above, with N144P, N145F, G148T counted along it
# PUM1 PUF domain R4-YHA, sequence (Q14671 828-1176 N971Y/Q975A): as the sequence (Q14671 828-1176 H972N/Q975G) above, with N144Y, N145H, G148A counted along it
# PUM1 PUF domain R3-LHH, sequence (Q14671 828-1176 C935L/R936H/Q939H): as the sequence (Q14671 828-1176 H972N/Q975G) above, with C108L, R109H, Q112H, N145H, G148Q counted along it
sequence,measurement,setting,value
GGCUAGAACUAGUGGAUCCCCCGGCGCCCGGCGGCUCGAGCCCGGGUAAGUGUAAGUAGUCUGCAUGCCGCCGGGCGCCAUGCCUGCAGGUCGACUCUAGAAAACAUG,binding signal,PUM1 PUF domain R3-LHH,5.47 log2 enrichment (interaction score)
same,binding signal,PUM1 PUF domain R3-QRA,3.67 log2 enrichment (interaction score)
same,binding signal,PUM1 PUF domain R3-QRV,3.59 log2 enrichment (interaction score)
GGCUAGAACUAGUGGAUCCCCCGGCGCCCGGCGGCUCGAGCCCGGGUAAGUGUGAAUAGUCUGCAUGCCGCCGGGCGCCAUGCCUGCAGGUCGACUCUAGAAAACAUG,binding signal,PUM1 PUF domain R5-QRL,3.22 log2 enrichment (interaction score)
GGCUAGAACUAGUGGAUCCCCCGGCGCCCGGCGGCUCGAGCCCGGGUAAGUGUAUAUAGUCUGCAUGCCGCCGGGCGCCAUGCCUGCAGGUCGACUCUAGAAAACAUG,binding signal,PUM1 PUF domain R4-DYI,6.31 log2 enrichment (interaction score)
same,binding signal,PUM1 PUF domain R4-NNG,4.95 log2 enrichment (interaction score)
same,binding signal,PUM1 PUF domain R4-YHA,3.12 log2 enrichment (interaction score)
GGCUAGAACUAGUGGAUCCCCCGGCGCCCGGCGGCUCGAGCCCGGGUAAGUGUAAUUAGUCUGCAUGCCGCCGGGCGCCAUGCCUGCAGGUCGACUCUAGAAAACAUG,binding signal,PUM1 PUF domain R3-QRA,2.85 log2 enrichment (interaction score)
same,binding signal,PUM1 PUF domain R3-QRV,2.73 log2 enrichment (interaction score)
GGCUAGAACUAGUGGAUCCCCCGGCGCCCGGCGGCUCGAGCCCGGGUAAGUGUUAAUAGUCUGCAUGCCGCCGGGCGCCAUGCCUGCAGGUCGACUCUAGAAAACAUG,binding signal,PUM1 PUF domain R5-LYA,3.15 log2 enrichment (interaction score)
GGCUAGAACUAGUGGAUCCCCCGGCGCCCGGCGGCUCGAGCCCGGGUAAGUCUAAAUAGUCUGCAUGCCGCCGGGCGCCAUGCCUGCAGGUCGACUCUAGAAAACAUG,binding signal,PUM1 PUF domain R7-QPR,1.84 log2 enrichment (interaction score)
GGCUAGAACUAGUGGAUCCCCCGGCGCCCGGCGGCUCGAGCCCGGGUAAGUGUAAAUAGUCUGCAUGCCGCCGGGCGCCAUGCCUGCAGGUCGACUCUAGAAAACAUG,binding signal,PUM1 PUF domain R4-PFT,5.31 log2 enrichment (interaction score)
same,binding signal,PUM1 PUF domain R5-LYA,3.54 log2 enrichment (interaction score)
same,binding signal,PUM1 PUF domain R5-QRL,3.37 log2 enrichment (interaction score)
GGCUAGAACUAGUGGAUCCCCCGGCGCCCGGCGGCUCGAGCCCGGGUAAGUUUAAAUAGUCUGCAUGCCGCCGGGCGCCAUGCCUGCAGGUCGACUCUAGAAAACAUG,binding signal,PUM1 PUF domain R7-QPR,5.06 log2 enrichment (interaction score)
GGCUAGAACUAGUGGAUCCCCCGGCGCCCGGCGGCUCGAGCCCGGGUAAGUGUACAUAGUCUGCAUGCCGCCGGGCGCCAUGCCUGCAGGUCGACUCUAGAAAACAUG,binding signal,PUM1 PUF domain R4-NNG,1.82 log2 enrichment (interaction score)
